Her2 expr inh: lowers expression of human Her2 kinase | P04626 | SKBR-3 HER2 protein level, AlphaScreen, 18-24 h; stronger effect = lower value | HER2 level % of control, % at 10 µM | 65,000 tested, 0.69% active | AID 645;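 active = HER2 level under 5% of the carrier-only control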;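 note: 100% = DMSO carrier and 0% = 500 nM PU-H71 HSP90 inhibitor; lower value means stronger loss of Her2 protein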
CatS block: human cathepsin S inhibition | recombinant cathepsin S, AMC dipeptide fluorescence, pooled mixtures | inhibition, %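 (tested at 5 µM per compound within 10-compound mixtures)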 | 62,000 tested, 0.06% active | P25774; in the data active = inhibition above about 32%, passing the limit was not always enough;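 note: 0% = enzyme without compound and 100% = blank without enzyme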
Target sequence (P25774 115-331 limits assumed): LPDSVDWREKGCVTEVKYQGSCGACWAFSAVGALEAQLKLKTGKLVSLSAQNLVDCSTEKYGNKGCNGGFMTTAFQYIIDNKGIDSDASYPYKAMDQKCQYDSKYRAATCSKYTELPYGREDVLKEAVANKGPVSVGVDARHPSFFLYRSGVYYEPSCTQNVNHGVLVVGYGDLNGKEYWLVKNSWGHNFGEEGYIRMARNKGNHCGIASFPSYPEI
CatB mix inh: human cathepsin B inhibition by mixtures; inhibition, %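 (ten-compound pools at 5 µM per compound and 50 µM total)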; Purified cathepsin B, AMC dipeptide fluorescence, compound mixtures; 62,000 tested, 0.06% active; P07858; AID 488; in the data active = inhibition above about 22%, passing the limit was not always enough;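 note: 0% = enzyme without compound and 100% = no enzyme blank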
WNV NS2B-NS3 inh: WNV NS2B-NS3 proteinase inhibition; WNV NS2B-NS3 protease, fluorogenic substrate Ex360/Em465; stronger effect = lower value; P06935; AID 577; 65,000 tested, 0.18% active; z-score (test concentration not listed); in the data active = z-score below about -3
CatB inh: blocks human cathepsin B protease activity | 63,000 tested, 0.1% active | P07858 | purified cathepsin B, fluorogenic substrate, fluorescence | AID 453 | inhibition, %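 (tested at 10 µM)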; in the data active = inhibition above about 21%;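 note: 0% = enzyme with no compound and 100% = no enzyme blank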
CatL inh: inhibitors of human cathepsin L; P07711; inhibition, %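 (tested at 10 µM)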; 58,000 tested, 0.17% active; purified cathepsin L, fluorogenic substrate, fluorescence; in the data active = inhibition above about 45%;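 note: 0% = enzyme with no compound and 100% = no enzyme blank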
* hit, by the source's call. Compounds with a hit are over-represented: about 1.1% of the library has one in this group of screens.

c1ccc(Nc2ccccc2Nc2ccccn2)nc1 was read as Her2 expr inh 153, CatS block 28, CatB mix inh 4, WNV NS2B-NS3 inh 0.2, CatB inh 0 and CatL inh 4.
CCOC(=O)N1CCC(NC(=O)C2CCCCN2S(=O)(=O)c2ccc(F)cc2)CC1 (stereo not drawn) was read as Her2 expr inh 88, CatS block -2, CatB mix inh -6, WNV NS2B-NS3 inh -0.52, CatB inh -3 and CatL inh 104*.
Screening C=CS(=O)(=O)c1ccc(Oc2ccc(S(=O)(=O)C=C)cc2)cc1 returned Her2 expr inh -22*, CatS block 39*, CatB mix inh 5, WNV NS2B-NS3 inh -1.1, CatB inh 0 and CatL inh -3.
For CN1CCN(S(=O)(=O)c2ccc(N3CCN(S(=O)(=O)/C=C/c4ccccc4)CC3)nc2)CC1 the results were Her2 expr inh 130, CatS block 15, CatB mix inh 3, WNV NS2B-NS3 inh -0.44, CatB inh 9 and CatL inh 91*.
`CCCOc1ccc(/C(O)=C2/C(=O)C(=O)N(CCCN3CCOCC3)C2c2ccncc2)cc1` (stereo not drawn) gave Her2 expr inh 32, WNV NS2B-NS3 inh 0.29, CatB inh 2 and CatL inh 1.
For Nn1c(SCC(=O)N2CCCCC2)nnc1-c1ccncc1 the results were CatS block 16, CatB mix inh 5, WNV NS2B-NS3 inh -0.78, CatB inh 1 and CatL inh -5.
Cn1cc(Cl)c(-c2nc3ccccc3[nH]2)n1 was read as Her2 expr inh 82, CatS block 1, CatB mix inh -1, WNV NS2B-NS3 inh -0.79, CatB inh -2 and CatL inh 15.
For CCN(CC)CCCNC(=O)c1cn(C)c2ccc(S(=O)(=O)N(C)C)cc2c1=O the results were Her2 expr inh 74, CatS block -6, CatB mix inh 1, WNV NS2B-NS3 inh -0.28, CatB inh 2 and CatL inh 9.
O=C(CCN1C(=O)c2ccccc2C1=O)Nc1ccc(S(=O)(=O)N2CCOCC2)cc1 was read as Her2 expr inh 96, CatS block -4, CatB mix inh 5, WNV NS2B-NS3 inh -1.3, CatB inh -2 and CatL inh -5.
For COc1ccc(C(=O)C(OC(=O)CNC(=O)c2ccco2)c2ccccc2)cc1 (stereo not drawn) the results were Her2 expr inh 112, CatS block -2, CatB mix inh 12, WNV NS2B-NS3 inh -1.1, CatB inh 21* and CatL inh 68*.
Screening CC(C)OCCCNC(=O)CN1CCN(Cc2ccccc2Cl)C1=O returned Her2 expr inh 106, CatS block 4, CatB mix inh 1, WNV NS2B-NS3 inh -0.56, CatB inh 5 and CatL inh 1.
O=S(=O)(CCSc1ccccn1)c1nc2ccccc2s1 was read as Her2 expr inh -8.5*, CatS block -1, CatB mix inh 0, WNV NS2B-NS3 inh 1.6, CatB inh 5 and CatL inh 8.
N#Cc1c(N2CCCC2)nc(N)c2c(N)nc(N3CCCC3)cc12 was read as Her2 expr inh 121, CatS block 59*, CatB mix inh 77*, WNV NS2B-NS3 inh -0.25, CatB inh 45* and CatL inh 18.
Screening COC(=O)c1sccc1NC(=O)c1csc(C)c1 returned Her2 expr inh 0.2*, CatS block 12, CatB mix inh 8, WNV NS2B-NS3 inh -0.04, CatB inh 0 and CatL inh 7.
Screening CCn1c2ccccc2c2nnc(SCC(=O)NC(C(=O)OC)C(C)C)nc21 (stereo not drawn) returned Her2 expr inh 111, CatS block 0, CatB mix inh 6, WNV NS2B-NS3 inh -1.2, CatB inh 4 and CatL inh -3.
For COCCn1c(Cc2ccccc2)nnc1SCC(=O)N(C)C the results were Her2 expr inh -19*, CatS block 1, CatB mix inh 5, WNV NS2B-NS3 inh -0.39, CatB inh 0 and CatL inh -5.
`Cc1ccc(S(=O)(=O)N2CCCC2C(=O)NC2CCCCC2)cc1` (stereo not drawn) gave Her2 expr inh 79, CatS block 12, CatB mix inh 2, WNV NS2B-NS3 inh 0.68, CatB inh 2 and CatL inh 18.
